# Where “and” joins values, the source holds several entries; their conditions need not be identical. Equal values may be shown once. Some compounds were tested as several samples or in several runs, with calls that do not always agree. Calls of active or inactive are those of the source.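 Rule for the calls, unless noted: active = inhibition at or above 50% relative to wild type and mutant plate controls; inactive = inhibition below 50%.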
# How the values were obtained:
# [1] = reduction of polyQ htt aggregates in cells – imaging, exon1htt(103Q)mCFP cells, high-content imaging, primary screen (AID 483;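 active = visual image review flags a hit and inhibition of aggregation exceeds 20%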;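 note: compound exposure lasted 3 days before fixation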;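 for nuclei count: percent of the per-plate median nuclei count of sample wells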); conditions: exon1htt(103Q)mCFP cell line, aggregate imaging, at 2 µM; inhibition of aggregation: stronger effect = higher value; nuclei count: measured here: cell count, toxicity
# [2] = endothelial E-selectin expression blockers – imaging, HUVEC, immunofluorescence, MLSMR starter and 10KST1 sets, primary screen (AID 487;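 active = visually confirmed hit in the image check and inhibition above 20%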;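 for inhibition: signal is fraction of cell area covered by stained E-selectin grains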;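 for nuclei count: 100% = median nuclei count of all wells on the same plate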); conditions: HUVEC TNFalpha-induced E-selectin immunofluorescence imaging, at 2 µM; inhibition: stronger effect = higher value; nuclei count: measured here: cell number, toxicity
# [3] = Primary imaging screen for DUSP6 inhibitors that restore phospho-Erk in transfected HeLa cells, chemical complementation (AID 609;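 active = compounds giving at least 50% inhibition in the cell-based MKP-3 phosphatase rescue imaging test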;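 for inhibition: phospho-Erk level distribution per well compared with pooled transfected vehicle control wells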); conditions: HeLa MKP-3 transfected, phospho-Erk imaging KS statistic, at 10 µM, cells stimulated with TPA for 15 min
# [4] = target: Dual specificity protein phosphatase 6 (Homo sapiens) (UniProt Q16828); assay: as above; conditions: HeLa MKP-3 transfected, phospho-Erk imaging KS statistic; at 10 µM; stronger effect = higher value; cells stimulated with TPA for 15 min
# Dual specificity protein phosphatase 6 (Homo sapiens), sequence (Q16828 whole entry, looked up): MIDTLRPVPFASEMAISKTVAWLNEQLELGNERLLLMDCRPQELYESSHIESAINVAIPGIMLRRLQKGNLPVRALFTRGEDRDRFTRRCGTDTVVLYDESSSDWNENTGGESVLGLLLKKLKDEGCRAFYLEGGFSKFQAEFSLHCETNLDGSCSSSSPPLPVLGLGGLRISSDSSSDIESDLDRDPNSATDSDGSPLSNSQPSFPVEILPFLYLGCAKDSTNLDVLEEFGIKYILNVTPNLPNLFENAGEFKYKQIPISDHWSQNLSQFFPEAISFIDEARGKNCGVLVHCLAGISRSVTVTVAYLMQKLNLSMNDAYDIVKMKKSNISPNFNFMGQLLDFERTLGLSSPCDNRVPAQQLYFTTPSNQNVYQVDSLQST
# [5] = target: Voltage-gated potassium channel subunit beta-2 (Rattus norvegicus) (UniProt P62483); assay: inhibitors of rat Kvbeta2 reductase activity – biochemical, NADPH fluorescence, primary screen (AID 622;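 active = fluorescence slope higher than the sample average by over 3 SD, cut at about -0.22 in these data, passing the limit was not always enough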;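 note: slope of raw intensity against log time taken from 70 to 1610 s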); conditions: recombinant KvBeta, 4-cyanobenzaldehyde reduction, at 10 µM, stronger effect = higher value
# Voltage-gated potassium channel subunit beta-2 (Rattus norvegicus), sequence (P62483 whole entry, looked up): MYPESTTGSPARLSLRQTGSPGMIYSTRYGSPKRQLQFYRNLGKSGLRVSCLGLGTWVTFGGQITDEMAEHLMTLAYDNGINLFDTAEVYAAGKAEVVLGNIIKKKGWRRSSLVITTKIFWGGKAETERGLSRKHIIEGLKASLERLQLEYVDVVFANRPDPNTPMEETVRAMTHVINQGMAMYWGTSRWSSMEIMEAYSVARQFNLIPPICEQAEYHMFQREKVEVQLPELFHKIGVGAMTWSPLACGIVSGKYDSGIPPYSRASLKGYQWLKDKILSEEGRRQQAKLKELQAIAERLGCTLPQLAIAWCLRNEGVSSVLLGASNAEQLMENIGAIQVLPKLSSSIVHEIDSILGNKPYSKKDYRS
# [6] = target: Voltage-gated potassium channel subunit beta-2 (Rattus norvegicus) (UniProt P62483); assay: enhancers of rat Kvbeta2 NADPH turnover – biochemical, NADPH fluorescence, primary screen (AID 623;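 active = NADPH fluorescence slope more negative than the mean of all samples by about 3 SD, 99.7% confidence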;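 note: fluorescence intensity change per second fitted from 20 to 320 s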); conditions: Recombinant KvBeta, NADPH fluorescence decrease slope, 10 min; at 10 µM; stronger effect = lower value
# [7] = target: Alpha-2C adrenergic receptor (Homo sapiens) (UniProt P18825); assay: compounds altering alpha2C-coupled GIRK flux – cell-based, HEK293 alpha2C/GIRK1/2, thallium flux, primary screen (AID 624;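 active = fluorescence slope after compound addition differing from the mean of all screened samples at 99.7% confidence, in either direction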;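 note: slope of fluorescence ratio to pre-addition baseline per second over 15 to 24 s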); conditions: thallium flux BTC fluorescence, at 10 µM, actives lie on both sides
# Alpha-2C adrenergic receptor (Homo sapiens), sequence (P18825 whole entry, looked up): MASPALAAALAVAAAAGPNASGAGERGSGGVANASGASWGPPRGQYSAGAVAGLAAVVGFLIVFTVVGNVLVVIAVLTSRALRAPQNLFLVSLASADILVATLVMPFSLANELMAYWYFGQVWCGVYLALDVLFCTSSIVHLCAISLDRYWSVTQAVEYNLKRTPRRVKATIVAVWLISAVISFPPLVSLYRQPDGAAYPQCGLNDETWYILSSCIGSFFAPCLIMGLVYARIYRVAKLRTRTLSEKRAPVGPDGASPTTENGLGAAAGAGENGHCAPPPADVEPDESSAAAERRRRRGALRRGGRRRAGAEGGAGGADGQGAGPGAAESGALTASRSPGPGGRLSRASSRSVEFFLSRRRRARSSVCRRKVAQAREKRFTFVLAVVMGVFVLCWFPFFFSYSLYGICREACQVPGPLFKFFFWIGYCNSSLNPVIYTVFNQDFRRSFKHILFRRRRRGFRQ
# [8] = inhibitors of larval lipid processing in zebrafish, primary screen, whole organism, PED6 fluorescence, gall bladder and intestine (AID 686;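 active = a full or partial loss of lipid-probe fluorescence in the fish gall bladder, intestine or both, judged by eye; inactive = no fluorescence loss, or compound toxic to the fish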;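 note: larvae 5 to 7 days old with five fish per well; signal comes from phospholipase A2 cleavage of quenched PED6 carried via bile; overnight exposure to compound and PED6 before scoring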); conditions: Zebrafish larvae PED6 lipid processing, fluorescence scoring; screened at 20 µM (by protocol)
# [9] = loss of swimming-algae plug formation – whole organism, Chlamydomonas reinhardtii, WT vs cilia-less mutant, absorbance, 96-well, primary screen (AID 463189); conditions: Chlamydomonas reinhardtii gravitaxis, OD600 absorbance, 2 days; at 10 µM; stronger effect = higher value;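 note: 0% = wild type cc124 cells in DMSO and 100% = ciliumless bld1 mutant cells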
# [10] = blockers of RIG-like receptor reporter activation – cell-based, Sendai virus stimulus, luciferase, 10K MLSCN set, TLR/RLR signaling modifier project, primary screen (AID 602276;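 active = inhibition at or above 50% at 10 µM; inactive = inhibition below 50%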;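 note: firefly luciferase from ISG56 promoter only with Renilla not read in this screen; 0% = Sendai virus plus DMSO and 100% = medium plus DMSO without virus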); conditions: HEK293 RL24 IRF3 luciferase reporter, at 10 µM, stronger effect = higher value
# [11] = TLR3 IRF3 reporter activation blockers – cell-based, poly I:C stimulus, luciferase, 10K MLSCN set, primary screen (AID 602277;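 active = inhibition of the reporter signal at or above 50%; inactive = inhibition below 50%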); conditions: HEK293-TLR3 RL24 IRF3 luciferase reporter, at 10 µM, stronger effect = higher value
# [12] = target: Muscarinic acetylcholine receptor M4 (Homo sapiens) (UniProt P08173); assay: M4-linked GIRK flux change, two-sided – cell-based, HEK293 M4/GIRK, thallium flux, BTC-AM, M4 allosteric agonist project, primary screen (AID 625;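 active = fluorescence slope after compound addition differing from the mean of all tested samples at 99.7% confidence, mostly higher but some lower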;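 note: thallium influx through GIRK channels coupled to M4 in HEK293 cells with BTC-AM dye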); conditions: at 10 µM, actives lie on both sides
# Muscarinic acetylcholine receptor M4 (Homo sapiens), sequence (P08173 whole entry, looked up): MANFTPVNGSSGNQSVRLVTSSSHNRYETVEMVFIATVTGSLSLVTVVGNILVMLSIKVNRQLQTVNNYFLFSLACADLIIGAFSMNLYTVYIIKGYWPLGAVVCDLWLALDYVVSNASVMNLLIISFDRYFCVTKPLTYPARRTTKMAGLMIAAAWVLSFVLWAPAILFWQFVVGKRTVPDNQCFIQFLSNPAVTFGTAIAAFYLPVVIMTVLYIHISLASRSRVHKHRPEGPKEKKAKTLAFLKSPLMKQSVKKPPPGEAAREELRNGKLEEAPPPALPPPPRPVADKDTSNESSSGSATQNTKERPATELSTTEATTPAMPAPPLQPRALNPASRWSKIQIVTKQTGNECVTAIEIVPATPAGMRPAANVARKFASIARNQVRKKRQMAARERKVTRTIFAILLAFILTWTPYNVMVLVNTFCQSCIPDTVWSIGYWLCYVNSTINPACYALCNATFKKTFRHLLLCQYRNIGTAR
# [13] = measured here: cell density z-score
# [14] = measured here: nuclear c-Myc green intensity z-score
# [15] = measured here: nuclear pErk red intensity z-score, stronger effect = higher value
SMILES,inhibition of aggregation [1],nuclei count [1],inhibition [2],nuclei count [2],"z-score [3, 13]","z-score [3, 14]","z-score [3, 15]",inhibition [4],fluorescence slope [5],NADPH fluorescence slope [6],slope [7],outcome [8],inhibition [9],inhibition [10],inhibition [11],fluorescence slope [12]
Cc1cc(C(C)(C)C)cc(C)c1CC1=NCCN1,8.7% (inactive),94.6%,-76.9% (inactive),129%,0.444,-0.489,-0.727,5.79% (inactive),-0.464 (inactive),-7.1e-05 (inactive),0.00474 (inactive),inactive,-10% (inactive) and -5.2% (inactive),2.07% (inactive),45.9% (inactive),–
Cc1ncc([N+](=O)[O-])n1CCO,7.7% (inactive),76.5%,-67% (inactive),110%,0.289,-1.84,1.07,-5.24% (inactive),-0.491 (inactive),-8.5e-05 (inactive),0.00488 (inactive),inactive,1.99% (inactive),8% (inactive),25.4% (inactive),–
Cc1cccc(CN2CCN(C(c3ccccc3)c3ccc(Cl)cc3)CC2)c1 (stereo not given),-13.4% (inactive),103%,-28.5% (inactive),122%,-0.832,-0.304,-0.398,1.48% (inactive),-0.508 (inactive),-3.3e-06 (inactive),0.00615 (inactive),inactive,-15.7% (inactive),6.06% (inactive),30.8% (inactive),–
CC1CCc2cc(F)cc3c(=O)c(C(=O)O)cn1c23 (stereo not given),3.7% (inactive),100%,-103% (inactive),114%,-0.137,-0.228,0.466,13.3% (inactive),-0.526 (inactive),-7.5e-05 (inactive),0.00491 (inactive),inactive,-5.13% (inactive),9.82% (inactive),32.9% (inactive),–
C[N+](C)(C)CCCCCCCCCC[N+](C)(C)C,-3.9% (inactive),89.1%,-38.7% (inactive),126%,-0.332,-0.124,-0.205,7.39% (inactive),-0.47 (inactive),-5.9e-05 (inactive),0.00465 (inactive),inactive,0.674% (inactive) and 0.681% (inactive),-7.67% (inactive),7.68% (inactive),–
CN(C)CCCN1c2ccccc2Sc2ccc(C(F)(F)F)cc21,12.5% (inactive),99.9%,-14.6% (inactive),95.5%,-0.783,0.801,-0.407,13.3% (inactive),-0.487 (inactive),-8.7e-05 (inactive),0.00341 (inactive),inactive,81.9% (active) and 163% (active),18% (inactive),38.3% (inactive),–
CC(=O)[C@H]1CC[C@H]2[C@@H]3CCC4=CC(=O)CC[C@]4(C)[C@H]3CC[C@]12C,-5.3% (inactive),74.7%,-153% (inactive),125%,-0.82,-0.521,-0.268,-0.493% (inactive),-0.446 (inactive),-4.8e-05 (inactive),0.00331 (inactive),inactive,2.24% (inactive) and 8.52% (inactive),3.73% (inactive),31.6% (inactive),–
CCCCNC(=O)NS(=O)(=O)c1ccc(C)cc1,10.9% (inactive),99.2%,-56.6% (inactive),107%,0.542,-0.348,-1.78,9.37% (inactive),-0.454 (inactive),3.1e-05 (inactive),0.00531 (inactive),inactive,7.5% (inactive) and 29.4% (inactive),-6.27% (inactive),5.7% (inactive),–
CCc1oc2ccccc2c1C(=O)c1cc(Br)c(O)c(Br)c1,-4.4% (inactive),98%,-113% (inactive),132%,0.0952,0.368,0.987,17.3% (inactive),-0.429 (inactive),3.1e-06 (inactive),0.00421 (inactive),inactive; toxic,129% (active),18.5% (inactive),30.1% (inactive),–
CN(C)CCC(c1ccc(Br)cc1)c1ccccn1 (stereo not given),-6% (inactive),111%,-39% (inactive),109%,-1.33,-0.476,0.326,-6.41% (inactive),-0.467 (inactive),-6.3e-05 (inactive),0.00532 (inactive),inactive,0.349% (inactive) and -9.79% (inactive),5.43% (inactive),31.9% (inactive),–
COc1ccc2c(c1)c(CC(=O)O)c(C)n2C(=O)c1ccc(Cl)cc1,-23.8% (inactive),104%,-69% (inactive),122%,0.752,-1.27,-0.74,16.8% (inactive),-0.474 (inactive),-6.7e-05 (inactive),0.00463 (inactive),inactive,2.25% (inactive) and -4% (inactive),9.52% (inactive),22.4% (inactive),–
COc1cc(C2Oc3cc(C4Oc5cc(O)cc(O)c5C(=O)C4O)ccc3OC2CO)ccc1O (stereo not given),15.4% (inactive),94.5%,-86.6% (inactive),118%,-0.357,0.711,-0.479,-8.38% (inactive),-0.479 (inactive),1.9e-05 (inactive),0.00477 (inactive),inactive,-8.52% (inactive),-16.8% (inactive),-16.2% (inactive),–
N[C@@H](Cc1cc(I)c(Oc2ccc(O)c(I)c2)c(I)c1)C(=O)O,2.4% (inactive),100%,-50.6% (inactive),107%,1.52,-0.0364,-0.441,9.37% (inactive),-0.512 (inactive),-3.3e-05 (inactive),0.00387 (inactive),inactive,36.6% (inactive),20.4% (inactive),29.6% (inactive),–
Cc1cc(C)nc(NS(=O)(=O)c2ccc(N)cc2)n1,-9.6% (inactive),104%,-28.5% (inactive),107%,-0.395,0.0726,-0.14,-3.03% (inactive),-0.51 (inactive),-5.4e-05 (inactive),0.00415 (inactive),inactive,-15% (inactive),15.1% (inactive),26.9% (inactive),–
O=C(O)CCC(=O)Nc1ccc(S(=O)(=O)Nc2nccs2)cc1,-13.3% (inactive),93.6%,-59.2% (inactive),110%,-1.01,2.12,1.88,1.38% (inactive),-0.504 (inactive),-5.7e-05 (inactive),0.00423 (inactive),inactive,5.01% (inactive),21.6% (inactive),37.7% (inactive),–
CCC(=O)O[C@]1(C(=O)CCl)[C@@H](C)C[C@H]2[C@@H]3CCC4=CC(=O)C=C[C@]4(C)[C@@]3(F)[C@@H](O)C[C@@]21C,-20.8% (inactive),56.7%,-5.8% (inactive),116%,-0.246,0.687,0.17,3.45% (inactive),-0.528 (inactive),-3.3e-05 (inactive),0.00421 (inactive),inactive,18.1% (inactive),-10.2% (inactive),-4.89% (inactive),–
COC(=O)c1ccc(N2C(=O)CC(N3CCN(C(=O)c4ccco4)CC3)C2=O)cc1 (stereo not given),0.2% (inactive),103%,-195% (inactive),104%,0.106,-0.422,-0.968,8.31% (inactive),-0.527 (inactive),-5.8e-05 (inactive),–,inactive,1.38% (inactive),6.43% (inactive),18.5% (inactive),0.00534 (inactive)
CCOC(=O)c1cc2c(=O)n3cccc(C)c3nc2n(CCc2ccccc2)c1=N,-9% (inactive),86.6%,-145% (inactive),116%,-0.746,0.0077,0.78,-16.8% (inactive),-0.42 (inactive),-2e-05 (inactive),–,inactive,150% (active),12% (inactive),28.5% (inactive),0.00314 (inactive)
O=c1n(CCCN2CCN(c3cccc(Cl)c3)CC2)nc2ccccn12,32% (inactive),90%,-117% (inactive),124%,-0.214,-1.66,0.38,-5.24% (inactive),-0.359 (inactive),-2.9e-05 (inactive),0.00504 (inactive),inactive,7.63% (inactive) and 123% (active),10.6% (inactive),31.8% (inactive),–
Nc1ccc(C(=O)O)c(O)c1,3.1% (inactive) and 6.7% (inactive),99.9% and 81.7%,-66.9% (inactive) and -44% (inactive),121% and 120%,0.96 and 0.975,-0.574 and 0.166,0.314 and -1.51,3.59% (inactive) and 13.3% (inactive),-0.483 (inactive) and -0.504 (inactive),-1.6e-05 (inactive) and -1e-05 (inactive),0.00463 (inactive) and 0.00637 (inactive),inactive,-10.5% (inactive) and -2.41% (inactive),5.21% (inactive) and 16.9% (inactive),9.44% (inactive) and 29.7% (inactive),–
CCOc1ccc2nc(S(N)(=O)=O)sc2c1,-4.8% (inactive),112%,-20.9% (inactive),127%,1.44,0.726,-0.916,21.2% (inactive),-0.485 (inactive),-5.5e-05 (inactive),0.00518 (inactive),inactive,31% (inactive),3.12% (inactive),-17% (inactive),–
CC(=O)OCC(=O)[C@@]1(O)CC[C@H]2[C@@H]3CCC4=CC(=O)C=C[C@]4(C)[C@H]3[C@@H](O)C[C@@]21C,-0.6% (inactive),67.7%,-93.5% (inactive),130%,-0.00243,0.765,-0.773,9.37% (inactive),-0.506 (inactive),4.9e-06 (inactive),0.00476 (inactive),inactive,24.9% (inactive),-13.7% (inactive),-1.49% (inactive),–

# Reference: PubChem BioAssay
